The results in this text go back to PubChem BioAssay (EPA / NIEHS).

“And” between values parts separate entries of the source, which are not always exact repeats. Equal entries are not always repeated. Results filed as inconclusive are left out. Some structures have more than one record in an assay (separate samples or runs), and their calls can disagree. The source made the active and inactive calls. How the source made its calls: active means hit-call score of the fitted dose curve at least 0.9, where 1 is the maximum; inconclusive means response in the unintended direction; inactive means score below 0.9.

Broadly, the AC50 is the concentration at which the activity in the assay is half-maximal.

Sequence of human Retinoid X Receptor beta (RXRb), RXRB (gene 6257) (P28702 whole entry, looked up): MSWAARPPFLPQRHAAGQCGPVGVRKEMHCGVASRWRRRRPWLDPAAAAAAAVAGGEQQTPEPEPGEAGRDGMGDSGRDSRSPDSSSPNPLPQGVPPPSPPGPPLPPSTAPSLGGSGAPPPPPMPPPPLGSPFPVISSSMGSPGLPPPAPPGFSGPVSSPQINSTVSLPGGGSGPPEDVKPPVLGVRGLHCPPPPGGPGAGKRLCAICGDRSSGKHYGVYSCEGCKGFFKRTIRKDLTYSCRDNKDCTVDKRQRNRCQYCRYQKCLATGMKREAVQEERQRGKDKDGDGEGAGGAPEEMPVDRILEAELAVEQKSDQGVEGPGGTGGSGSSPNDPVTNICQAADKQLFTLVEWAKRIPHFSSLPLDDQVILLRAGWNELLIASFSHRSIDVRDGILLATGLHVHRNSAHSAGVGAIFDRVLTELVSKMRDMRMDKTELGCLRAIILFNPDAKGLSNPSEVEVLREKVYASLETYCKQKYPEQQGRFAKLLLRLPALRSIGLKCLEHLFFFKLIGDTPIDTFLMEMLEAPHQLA

This test has as its target human Retinoid X Receptor beta (RXRb), RXRB (gene 6257) (UniProt P28702). Nature of the test: ATG_RXRb_TRANS: Attagene TRANS-FACTORIAL HepG2 Assay for human Retinoid X Receptor beta (RXRb) (AID 2283013). As to the method:
ATG_TRANS is a cell-based, multiplexed-readout assay that uses HepG2, a human liver cell line, with measurements taken at 24 hours after chemical dosing in a 24-well plate.ATG_RXRb_TRANS is one of 30 assay component(s) measured or calculated from the ATG_TRANS assay. It is designed to make measurements of mRNA induction, a form of inducible reporter, as detected with fluorescence intensity signals by Reverse transcription polymerase chain reaction (RT-PCR) and Capillary electrophoresis technology.Data from the assay component ATG_RXRb_TRANS was analyzed into 1 assay endpoint. This assay endpoint, ATG_RXRb_TRANS, was analyzed in the positive analysis fitting direction relative to DMSO as the negative control and baseline of activity. Using a type of inducible reporter, measures of mRNA for gain-of-signal activity can be used to understand the reporter gene at the transcription factor-level as they relate to the gene RXRB. Furthermore, this assay endpoint can be referred to as a primary readout, because this assay has produced multiple assay endpoints where this one serves a reporter gene function. To generalize the intended target to other relatable targets, this assay endpoint is annotated to the nuclear receptor intended target family, where the subfamily is non-steroidal.
Human liver HepG2 cells are transiently transfected with multiple reporter transcription units (MRTUs) in 6-well plates using FuGene 6 reagent (Roche; 3 ml FuGene/1 mg DNA). The MRTU constructs are regulated by a cis-regulating element (promoter). […] A major difference between the CIS and TRANS system is that in CIS activities of endogenous TFs are measured, whereas the TRANS assay evaluates changes in activities of exogenous, chimeric NR-Gal4 proteins. […] At the end of 24 hour incubation, total RNA was isolated using TriZol reagent (Invitrogen). The isolated RNA is then reverse-transcribed using oligo(dT) primer and Mo-MLV reverse transcriptase (Invitrogen) with DNAse I (Ambion) treatment for 30 min. The one-tenth of the produced cDNA was amplified by PCR using Taq DNA polymerase (Invitrogen) and two reporter sequence-specific primers. The PCR products were fluorescently labeled by primer extension with 6-arboxyfluorescein (6-FAM) 5'-labeled reporter sequence-specific primer (2 min at 95 C, 20 s at 68 C and 10 min at 72 C) and these products were digested with 5U of HpaI (New England Biolabs) for 2h at 37 C. The fragments were purified using Qiaquick PCR columns (Qiagen), analyzed on an ABI 3130xL genetic analyzer (Applied Biosystems) with peak positions identified by using a set of X-rhodamine (ROX)-labeled MapMarker1000 molecular weight standards (BioVentures). The raw capillary electrophoresis data was processed using Attagraph software (Attagene).
With `COC(=O)C1CCC(C(=O)OC)CC1` (stereo not given), the outcome was inactive.
Same read-out and setting: to `CCCCCCCCCCCCCCCC[N+](C)(C)Cc1ccccc1` belongs “inactive”; to `C=C(C)C(=O)OCC(F)(F)C(F)(F)C(F)(F)C(F)(F)C(F)(F)C(F)(F)C(F)(F)F`, “inactive”.
Regarding `O=C(O)C(F)(OC(F)(F)C(F)(OC(F)(F)C(F)(F)C(F)(F)F)C(F)(F)F)C(F)(F)F` (stereo not given), the call was inactive and the concentration at half-maximal activity (AC50) is 41.7 µM (active).
For `C1COCCN1`, the call was inactive.
Still for that read-out and setting: in the case of `N=C(N)C(F)(F)C(F)(F)C(F)(F)C(F)(F)C(F)(F)C(F)(F)C(F)(F)F` it was “inactive”; in that of `O=C(O)C(F)(F)C(F)(F)C(F)(F)C(F)(F)C(F)(F)C(F)(F)C(F)(F)C(F)(F)C(F)(F)C(F)(F)C(F)(F)C(F)(F)F`, “inactive”.
Same read-out and setting: to `CC(C)(C)C(=O)CC(=O)C(F)(F)C(F)(F)C(F)(F)F` belongs “inactive”.
On the same count and under the same terms, in the case of `Nc1ccc(S(=O)(=O)Nc2nccs2)cc1` it was “inactive”.
For the compound `CCCCCCC(C)OC(=O)CCCCC(=O)OC(C)CCCCCC` (stereo not given), the AC50 was 16.3 µM (active).
With `FC(F)(Br)C(F)(F)C(F)(F)C(F)(F)C(F)(F)C(F)(F)Br`, the compound was classed as inactive.
With `OCCCC(F)(F)C(F)(F)C(F)(F)C(F)(F)C(F)(F)C(F)(F)C(F)(F)F`, the AC50 was 6.49 µM (active) and 7.94 µM (active).
Take `OCC(F)(F)C(F)(F)C(F)(F)C(F)(F)C(F)(F)C(F)(F)F`: the call was inactive.
Regarding `OCC(F)(F)C(F)(F)C(F)(F)F`, the result was inactive.
In the case of `CC(C)c1ccccc1N`, the compound was classed as inactive.
`OC[C@@H](O)[C@@H](O)[C@H](O)[C@@H](O)CO`: the half-maximal activity concentration (AC50) was 35.1 µM (active) and the compound was called inactive.
On to `CNC(=S)NC`, for which the call was inactive.
Turning to `CCCCOCCOCCOC(=O)CCCCC(=O)OCCOCCOCCCC`, the compound was classed as inactive.
`O=C(O)C(F)(F)C(F)(F)C(F)(F)C(F)(F)F`: the outcome was inactive.
With `O=C(CC(=O)C(F)(F)C(F)(F)F)C(F)(F)F`, the compound was called inactive.
As to `CC(C)OC(=O)c1ccccc1C(=O)OC(C)C`, the AC50 is 18.9 µM (active).
With `FC(F)(F)C(F)(F)C(F)(F)C(F)(F)C(F)(F)C(F)(F)C(F)(F)C(F)(F)F`, the outcome was inactive.
Turning to `CCCCCCS`, the AC50 was 100 µM (active).
Regarding `Cc1cc(C)cc(O)c1`, the result was inactive.
Regarding `CCCCCC=O`, the compound was classed as inactive.
On the same count and under the same terms, to `OCCCC(F)(F)C(F)(F)C(F)(F)F` belongs “inactive”; to `Oc1ccc(Nc2ccccc2)cc1`, “inactive”.
For `C(=C(c1ccccc1)c1ccccc1)c1ccccc1`, the AC50 was 6.11 µM (active).
For the compound `CC(C)(C)c1ccc(OC2CCCCC2O)cc1` (stereo not given), the compound was classed as inactive.
Still for that read-out and setting: in the case of `O=C(O)C(F)(F)C(F)(F)C(F)F` it was “inactive”.
`FC(F)(F)C(F)(F)C(F)(F)C(F)(F)C(F)(F)CCI`: the concentration at half-maximal activity (AC50) is 35.9 µM (active).
Turning to `COC(=O)CCC(F)(F)C(F)(F)C(F)(F)C(F)(F)F`, the result was inactive.
For the compound `CCc1ccc(C(c2ccc(CC)cc2)C(Cl)Cl)cc1`, the compound was called inactive.
Turning to `O=C(OCCOCCOCCOC(=O)c1ccccc1)c1ccccc1`, the result was inactive.
As for `O=C(O)C=C(C(F)(F)F)C(F)(F)F`, the outcome was inactive.
Regarding `FC(F)(F)C(F)(F)C(F)(F)N(C(F)(F)C(F)(F)C(F)(F)F)C(F)(F)C(F)(F)C(F)(F)F`, the result was inactive.
On to `CN(C)Cc1ccccc1O`, for which the compound was classed as inactive.
Regarding `C=CC(=O)OCC(F)(F)C(F)(F)C(F)(F)C(F)(F)COC(=O)C=C`, the AC50 is 1.1 µM (active).
